# Measurements taken from PubChem BioAssay (Tox21).
# Values joined by “and” are separate entries in the source; they are usually repeats but may differ in a detail not shown here. Identical values can stand only once. Records with an inconclusive call do not appear. A call without a number means that no potency is given here. More than one record can exist for a structure, and the calls need not agree. Active and inactive are the calls of the source. Unless noted, calls follow the shape of the dose curve; as a rule, active = well fitted curve in the direction sought with a large enough effect in the repeat runs; inconclusive = weak or mixed curves; inactive = no such curve, though single readings can be large; an effect the other way counts as inactive or inconclusive.
# Assays:
# [1] = target: Acetylcholinesterase (Homo sapiens) (UniProt P22303); experiment: Acetylcholinesterase (AChE) small molecule antagonists: fluorescence cell-based qHTS assay (AID 1347398; calls by dose curve; also: nearly all actives have a fitted effect of over 50% in size); conditions: Potency: AChE activity
# Acetylcholinesterase (Homo sapiens), sequence (P22303 whole entry, looked up): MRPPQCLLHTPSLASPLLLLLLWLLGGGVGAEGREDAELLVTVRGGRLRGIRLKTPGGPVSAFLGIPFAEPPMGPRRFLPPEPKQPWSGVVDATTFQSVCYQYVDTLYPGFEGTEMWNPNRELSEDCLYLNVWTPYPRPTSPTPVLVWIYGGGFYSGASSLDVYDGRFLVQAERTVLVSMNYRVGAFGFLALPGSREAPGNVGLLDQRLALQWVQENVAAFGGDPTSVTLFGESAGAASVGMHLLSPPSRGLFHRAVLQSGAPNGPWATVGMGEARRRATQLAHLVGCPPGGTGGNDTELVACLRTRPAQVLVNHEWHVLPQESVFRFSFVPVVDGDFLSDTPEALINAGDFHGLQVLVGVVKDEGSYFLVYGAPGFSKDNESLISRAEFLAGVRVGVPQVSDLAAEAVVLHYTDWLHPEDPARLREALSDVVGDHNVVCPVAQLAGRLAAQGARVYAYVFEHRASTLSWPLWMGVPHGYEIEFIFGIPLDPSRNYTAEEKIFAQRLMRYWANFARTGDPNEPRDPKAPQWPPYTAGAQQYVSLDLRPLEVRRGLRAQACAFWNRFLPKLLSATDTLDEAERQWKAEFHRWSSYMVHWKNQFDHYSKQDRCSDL
# How it was run: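 Cells (SH-SY5Y) attached overnight, were dosed with compound or DMSO vehicle for 30 min at 37 C, and then incubated 40 min at room temperature with acetylthiocholine and Thiolite Green; green fluorescence indexed AChE activity.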
# [2] = target: Acetylcholinesterase (Homo sapiens) (UniProt P22303); experiment: Acetylcholinesterase (AChE) small molecule antagonists: enzyme-based qHTS assay with human liver microsomes (AID 1347399; calls by dose curve; also: nearly all actives have a fitted effect of over 60% in size); conditions: Potency: qHTS inhibition
# How it was run: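 Recombinant human AChE (50 mU/mL in the enzyme mix) and human liver microsomes (0.25 mg/mL final) were preincubated with compound and NADPH (0.25 mg/mL final) for 30 min at 37 C. Acetylthiocholine/DTNB was then added; thiocholine was read colorimetrically after 10 min at room temperature.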
# [3] = target: Cytochrome P450 2D6 (Homo sapiens) (UniProt P10635); experiment: Cytochrome P450 Family 2 Subfamily D Member 6 (CYP2D6) small molecule antagonists: luciferase reporter qHTS assay (AID 1671196); also: nearly all actives have a fitted effect of over 50% in size
# Cytochrome P450 2D6 (Homo sapiens), sequence (P10635 whole entry, looked up): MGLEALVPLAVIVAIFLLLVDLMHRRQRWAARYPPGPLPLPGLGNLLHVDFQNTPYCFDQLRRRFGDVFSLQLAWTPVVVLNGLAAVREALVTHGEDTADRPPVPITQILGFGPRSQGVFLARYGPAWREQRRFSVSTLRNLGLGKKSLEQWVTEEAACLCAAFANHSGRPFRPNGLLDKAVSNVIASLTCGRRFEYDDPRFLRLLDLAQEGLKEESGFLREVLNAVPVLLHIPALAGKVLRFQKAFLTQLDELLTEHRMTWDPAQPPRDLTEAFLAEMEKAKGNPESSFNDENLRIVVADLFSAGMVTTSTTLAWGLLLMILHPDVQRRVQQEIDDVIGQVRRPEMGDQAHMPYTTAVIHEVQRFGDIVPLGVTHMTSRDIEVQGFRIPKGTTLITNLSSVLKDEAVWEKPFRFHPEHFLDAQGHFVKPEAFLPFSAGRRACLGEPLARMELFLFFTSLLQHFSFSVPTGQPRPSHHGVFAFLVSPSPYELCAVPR
# How it was run: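 Test chemicals meet CYP2D6 plus proluciferin substrate (10 min, RT); NADPH regenerating solution then drives turnover for 1 h. Detection reagent halts the reaction; luminescence measured after 20 min.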
# [4] = target: Cytochrome P450 2C19 (Homo sapiens) (UniProt P33261); experiment: Cytochrome P450 Family 2 Subfamily C Member 19 (CYP2C19) small molecule antagonists: luciferase reporter qHTS assay (AID 1671197); also: nearly all actives have a fitted effect of over 65% in size
# Cytochrome P450 2C19 (Homo sapiens), sequence (P33261 whole entry, looked up): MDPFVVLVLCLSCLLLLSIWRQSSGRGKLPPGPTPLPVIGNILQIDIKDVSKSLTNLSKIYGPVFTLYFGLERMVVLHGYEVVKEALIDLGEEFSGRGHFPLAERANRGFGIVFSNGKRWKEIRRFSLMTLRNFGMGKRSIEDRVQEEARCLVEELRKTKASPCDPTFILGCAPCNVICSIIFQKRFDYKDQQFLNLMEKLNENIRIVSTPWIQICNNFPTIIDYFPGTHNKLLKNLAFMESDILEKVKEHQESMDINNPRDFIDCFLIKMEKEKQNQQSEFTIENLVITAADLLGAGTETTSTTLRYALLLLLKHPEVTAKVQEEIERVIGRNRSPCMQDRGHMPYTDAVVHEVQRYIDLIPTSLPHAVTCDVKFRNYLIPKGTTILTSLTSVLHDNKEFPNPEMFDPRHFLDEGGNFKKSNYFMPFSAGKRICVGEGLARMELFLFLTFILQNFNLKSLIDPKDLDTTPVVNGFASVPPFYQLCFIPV
# How it was run: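 Inhibition of CYP2C19 was scored from loss of luminescence in a P450-Glo proluciferin substrate assay, NADPH-started and run 1 h at 37C, with ketoconazole as positive control.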
# [5] = target: Cytochrome P450 1A2 (Homo sapiens) (UniProt P05177); experiment: Cytochrome P450 Family 1 Subfamily A Member 2 (CYP1A2) small molecule antagonists: luciferase reporter qHTS assay (AID 1671199); also: nearly all actives have a fitted effect of over 50% in size
# Cytochrome P450 1A2 (Homo sapiens), sequence (P05177 whole entry, looked up): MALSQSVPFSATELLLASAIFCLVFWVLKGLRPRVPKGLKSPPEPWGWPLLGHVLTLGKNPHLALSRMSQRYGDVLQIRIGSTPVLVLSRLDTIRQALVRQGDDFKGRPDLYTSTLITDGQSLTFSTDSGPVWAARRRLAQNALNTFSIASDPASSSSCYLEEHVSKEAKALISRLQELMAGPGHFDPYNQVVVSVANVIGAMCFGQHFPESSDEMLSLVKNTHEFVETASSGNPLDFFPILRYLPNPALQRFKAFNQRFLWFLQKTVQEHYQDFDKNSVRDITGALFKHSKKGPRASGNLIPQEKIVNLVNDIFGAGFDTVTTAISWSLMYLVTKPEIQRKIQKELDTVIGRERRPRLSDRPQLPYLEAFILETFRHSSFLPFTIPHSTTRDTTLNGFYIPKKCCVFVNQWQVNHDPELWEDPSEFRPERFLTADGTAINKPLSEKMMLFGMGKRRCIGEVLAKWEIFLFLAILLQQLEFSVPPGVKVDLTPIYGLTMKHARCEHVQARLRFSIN
# How it was run: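 Steps: enzyme-substrate mix dispensed; test compounds and furafylline control pinned in; 10 min room temperature; NADPH regeneration solution added, 1 h; reaction stopped with luciferin detection reagent; luminescence read after 20 min.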
# [6] = target: Voltage-gated inwardly rectifying potassium channel KCNH2 (Homo sapiens) (UniProt Q12809); experiment: Human Ether-a-go-go-Related Gene (hERG) channel small molecule antagonists: fluorescence cell-based qHTS assay (AID 1671200); also: nearly all actives have a fitted effect of over 50% in size
# Voltage-gated inwardly rectifying potassium channel KCNH2 (Homo sapiens), sequence (Q12809 whole entry, looked up): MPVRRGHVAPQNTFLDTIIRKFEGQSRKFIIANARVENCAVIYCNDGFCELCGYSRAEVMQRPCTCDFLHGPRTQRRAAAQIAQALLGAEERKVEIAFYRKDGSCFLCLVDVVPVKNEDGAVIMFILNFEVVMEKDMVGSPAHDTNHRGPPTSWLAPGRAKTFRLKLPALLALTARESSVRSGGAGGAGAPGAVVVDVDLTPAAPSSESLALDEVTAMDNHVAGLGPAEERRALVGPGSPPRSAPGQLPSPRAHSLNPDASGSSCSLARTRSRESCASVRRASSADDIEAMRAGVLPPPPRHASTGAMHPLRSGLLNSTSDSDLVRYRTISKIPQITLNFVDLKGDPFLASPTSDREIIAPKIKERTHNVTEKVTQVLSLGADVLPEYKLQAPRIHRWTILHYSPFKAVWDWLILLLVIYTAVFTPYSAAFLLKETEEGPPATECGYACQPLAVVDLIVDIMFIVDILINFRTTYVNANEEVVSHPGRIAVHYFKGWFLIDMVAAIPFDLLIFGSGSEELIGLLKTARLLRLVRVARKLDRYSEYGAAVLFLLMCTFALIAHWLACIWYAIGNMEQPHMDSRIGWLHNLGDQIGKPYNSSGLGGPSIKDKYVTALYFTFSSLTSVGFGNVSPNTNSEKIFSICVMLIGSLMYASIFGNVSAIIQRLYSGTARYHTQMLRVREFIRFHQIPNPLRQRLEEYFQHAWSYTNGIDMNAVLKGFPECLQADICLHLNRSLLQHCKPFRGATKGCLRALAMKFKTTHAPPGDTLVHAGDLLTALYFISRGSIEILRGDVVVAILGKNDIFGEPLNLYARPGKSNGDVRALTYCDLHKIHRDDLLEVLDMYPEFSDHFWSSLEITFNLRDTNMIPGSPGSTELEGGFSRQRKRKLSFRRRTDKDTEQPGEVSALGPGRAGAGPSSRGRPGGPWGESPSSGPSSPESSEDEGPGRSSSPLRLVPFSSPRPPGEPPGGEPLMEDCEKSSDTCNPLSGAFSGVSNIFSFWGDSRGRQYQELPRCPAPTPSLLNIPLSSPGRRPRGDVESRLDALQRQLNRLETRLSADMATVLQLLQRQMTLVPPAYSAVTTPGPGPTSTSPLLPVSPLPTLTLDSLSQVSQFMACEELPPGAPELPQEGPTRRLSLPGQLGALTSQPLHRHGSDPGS
# How it was run: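 U2OS cells expressing the channel were plated at 1000 cells/well, incubated overnight at 37 C, then loaded with FluxOR II thallium-sensitive dye for 1 h at room temperature in the dark, with a further 10 min at room temperature before stimulation.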
# [7] = target: Cytochrome P450 2C9 (Homo sapiens) (UniProt P11712); experiment: Cytochrome P450 Family 2 Subfamily C Member 9 (CYP2C9) small molecule antagonists: luciferase reporter qHTS assay (AID 1671198); also: nearly all actives have a fitted effect of over 50% in size
# Cytochrome P450 2C9 (Homo sapiens), sequence (P11712 whole entry, looked up): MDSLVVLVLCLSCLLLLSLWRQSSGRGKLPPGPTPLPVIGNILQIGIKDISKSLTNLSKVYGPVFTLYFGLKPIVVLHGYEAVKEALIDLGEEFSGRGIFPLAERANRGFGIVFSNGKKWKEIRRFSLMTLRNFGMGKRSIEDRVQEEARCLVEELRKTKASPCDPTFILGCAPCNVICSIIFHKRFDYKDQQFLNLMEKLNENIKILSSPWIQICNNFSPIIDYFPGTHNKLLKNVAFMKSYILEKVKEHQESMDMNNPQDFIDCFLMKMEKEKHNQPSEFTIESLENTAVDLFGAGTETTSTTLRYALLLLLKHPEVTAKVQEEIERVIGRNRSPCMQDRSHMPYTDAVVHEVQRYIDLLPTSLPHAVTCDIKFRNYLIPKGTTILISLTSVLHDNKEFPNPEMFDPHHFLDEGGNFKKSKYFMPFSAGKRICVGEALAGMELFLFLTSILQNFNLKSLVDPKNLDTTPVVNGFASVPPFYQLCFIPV
# How it was run: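 P450-Glo proluciferin substrate with CYP2C9 enzyme; 10 min RT preincubation, then NADPH regeneration 1 h at 37C; luciferin detection reagent 20 min RT, luminescence in relative luminescence units.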
# [8] = target: Cytochrome P450 3A4 (Homo sapiens) (UniProt P08684); experiment: Cytochrome P450 Family 3 Subfamily A Member 4 (CYP3A4) small molecule antagonists: luciferase reporter qHTS assay (AID 1671201); also: nearly all actives have a fitted effect of over 50% in size
# Cytochrome P450 3A4 (Homo sapiens), sequence (P08684 whole entry, looked up): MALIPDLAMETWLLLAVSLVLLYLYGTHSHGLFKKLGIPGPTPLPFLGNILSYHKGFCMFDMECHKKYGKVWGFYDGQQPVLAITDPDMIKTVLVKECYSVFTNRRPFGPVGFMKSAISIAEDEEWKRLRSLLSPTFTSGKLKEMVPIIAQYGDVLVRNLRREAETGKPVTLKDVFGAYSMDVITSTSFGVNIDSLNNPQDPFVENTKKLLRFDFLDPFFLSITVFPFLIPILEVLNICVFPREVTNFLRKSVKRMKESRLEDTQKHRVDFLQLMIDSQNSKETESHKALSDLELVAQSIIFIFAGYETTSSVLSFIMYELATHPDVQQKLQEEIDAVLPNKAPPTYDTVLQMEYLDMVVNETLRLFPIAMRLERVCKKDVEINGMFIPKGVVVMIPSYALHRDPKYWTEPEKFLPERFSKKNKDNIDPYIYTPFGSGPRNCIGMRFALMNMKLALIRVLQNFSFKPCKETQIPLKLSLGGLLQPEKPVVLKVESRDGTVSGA
# How it was run: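 P450-Glo CYP3A4 system with proluciferin substrate; compounds preincubated 10 min RT with enzyme-substrate mix, then NADPH regeneration added for 1 h RT. Detection reagent 20 min, luminescence read as relative luminescence units.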
# Potency is read from the fitted curve at half-maximal effect.
Structure (SMILES),Potency [1],Potency [2],Potency [3],Potency [4],Potency [5],Potency [6],Potency [7],Potency [8]
Cc1cccc(N=Nc2ccc(N(C)C)cc2)c1,inactive,inactive,inactive,10.2 µM (active) and 17.8 µM (active),2.28 µM (active) and 3.56 µM (active),inactive,–,–
O=[N+]([O-])/N=C1\NCCN1Cc1ccc(Cl)nc1,inactive,inactive,inactive,inactive,inactive,inactive,inactive,inactive
CC(C)(c1ccccc1)c1ccc(O)c(C(C)(C)c2ccccc2)c1,inactive,inactive,25 µM (active) and 35.6 µM (active),5.59 µM (active) and 3.56 µM (active),35.3 µM (active) and 35.6 µM (active),–,3.96 µM (active) and 2.83 µM (active),8.86 µM (active) and 6.33 µM (active)
CC[n+]1c(-c2ccccc2)c2cc(N)ccc2c2ccc(N)cc21,–,inactive,562 nM (active) and 2.19 µM (active),7.07 µM (active) and 5.49 µM (active),9.99 µM (active) and 10.2 µM (active),inactive,35.4 µM (active) and 30.9 µM (active),–
Cc1ccc(N=CN(C)C=Nc2ccc(C)cc2C)c(C)c1,–,inactive,31.9 µM (active) and 35.6 µM (active) and 27.5 µM (active),79.6 µM (active) and inactive,31.9 µM (active) and 35.6 µM (active) and 30.9 µM (active),inactive,inactive,–
ClC(Cl)(Cl)c1ccccc1,inactive,inactive,inactive,89.5 µM (active) and inactive,inactive,inactive,inactive,inactive
Cn1c(-c2ccccc2)cc(-c2ccccc2)[n+]1C,–,inactive,502 nM (active) and 1 µM (active),inactive,inactive,43.6 µM (active),inactive and 35.6 µM (active),–
CCCCC(C#N)(Cn1cncn1)c1ccc(Cl)cc1 (stereo unspecified),inactive,inactive,–,794 nM (active) and 633 nM (active),–,inactive,28.2 µM (active) and 25.2 µM (active),158 nM (active) and 224 nM (active)
COP(=S)(OC)Oc1ccc(Sc2ccc(OP(=S)(OC)OC)cc2)cc1,inactive,inactive,63.3 µM (active) and inactive,3.17 µM (active) and 4.9 µM (active),inactive,inactive,5.64 µM (active) and 11 µM (active),inactive
CC(C)=CC1C(C(=O)OCc2cccc(Oc3ccccc3)c2)C1(C)C (stereo unspecified),inactive,inactive,39.9 µM (active) and inactive,7.96 µM (active),–,inactive,3.17 µM (active) and 3.09 µM (active),inactive
N#Cc1nn(-c2c(Cl)cc(C(F)(F)F)cc2Cl)c(N)c1S(=O)C(F)(F)F (stereo unspecified),–,inactive,11.3 µM (active) and 6.17 µM (active),5.06 µM (active) and 9.77 µM (active),inactive,inactive,2.01 µM (active) and 3.09 µM (active),–
CCOP(=S)(OCC)SCn1c(=O)oc2cc(Cl)ccc21,inactive,8.55 µM (active) and 3.99 µM (active),13.5 µM (active) and 25.2 µM (active),76.2 nM (active) and 89.4 nM (active),2.7 µM (active) and 3.99 µM (active),23.5 µM (active),1.08 µM (active) and 1.12 µM (active),241 nM (active) and 317 nM (active)
N#CC(c1ccccc1)c1ccccc1,inactive,inactive,inactive,4.48 µM (active) and 5.03 µM (active),–,inactive,22.4 µM (active) and 35.6 µM (active),–
CSc1nc(NC(C)C)nc(NC(C)C)n1,inactive,inactive,inactive,39.8 µM (active) and 71 µM (active),17.8 µM (active),inactive,–,inactive
CCCCCCCCCCCCCl,–,inactive,inactive,inactive,inactive,inactive,inactive,–
Clc1cccc(Cl)c1,inactive,inactive,inactive,62.8 µM (active) and inactive,–,inactive,inactive,inactive
S=c1[nH]c2ccccc2[nH]1,10.1 µM (active) and inactive,inactive,inactive,39.9 µM (active),35.7 µM (active) and 35.6 µM (active),inactive,inactive,5.65 µM (active) and 7.96 µM (active)
